Experimental data taken from ChEMBL document CHEMBL4513216, “Probing the Open Global Health Chemical Diversity Library for Multistage-Active Starting Points for Next-Generation Antimalarials” (ACS Infect Dis, 2020).
Hit rate of the full screen: of about 65,000 compounds, about 2,100 (3.2%) showed an effect of 50% or more. The median lay at about -52%. For the sample, strong results were picked, then their nearest neighbours and some compounds at random.

These compounds were tested on Plasmodium falciparum (assay: Screen against P. falciparum Asexual Blood Stage (ABS), at 5uM). Conditions: tested at 5 uM.
Type: functional, Dd2

**Q.** For `O=C1CCC2(CCN(Cc3ccc(F)cc3)CC2)N1CCN1CCCC1`, which INHIBITION is on record?
**A.** Its INHIBITION is 84.6%.

**Q.** For `Cc1nc(C2(NCc3cc(C#N)ccc3F)CCCCC2)no1`, which INHIBITION is on record?
**A.** The INHIBITION was -10.8%.

**Q.** `Cc1nnc([C@H]2C[C@@H]3CCN(Cc4cc(C)on4)C[C@H]3O2)[nH]1` was tested. Which INHIBITION did it give?
**A.** The INHIBITION was -33.8%.

**Q.** Which INHIBITION does the source give for `CNC(=O)[C@H]1C[C@@H]2CN(C(=O)c3cncc(C)c3)C[C@@H]2N1C` here?
**A.** Its INHIBITION is -93.3%.

**Q.** How did the INHIBITION turn out when `N#Cc1cccc(S(=O)(=O)Nc2c(F)cccc2N2CCCC2)c1` was run?
**A.** The INHIBITION was 74.1%.

**Q.** Which INHIBITION does the source give for `C[C@@H]1CN(Cc2ccsc2)C[C@]12CCN(Cc1cccnc1)C2=O` here?
**A.** Its INHIBITION is -45.2%.

**Q.** With `CN(c1ncccc1C#N)C1CCN(CCc2ccncc2)CC1` as the compound, how does the INHIBITION read?
**A.** Its INHIBITION is 30.8%.

**Q.** For `CCn1ccnc1CN(C)C1CCCN(Cc2ccccc2F)C1` (centres undefined), which INHIBITION is on record?
**A.** Its INHIBITION is 70.4%.

**Q.** How did the INHIBITION turn out when `CN1[C@H](Cn2cccn2)C[C@@H]2CN(Cc3cccs3)CC[C@@H]21` was run?
**A.** Its INHIBITION is 75.8%.

**Q.** How did the INHIBITION turn out when `CN(Cc1cc(F)cc2cccnc12)CC1CCN(CCO)CC1` was run?
**A.** The INHIBITION was 84.7%.

**Q.** `CC1CN(Cc2ccccc2)CCCN1CCNS(C)(=O)=O` (centres undefined) was tested. Which INHIBITION did it give?
**A.** The INHIBITION was 71.7%.

**Q.** With `CCOc1ccc(Br)cc1C1CCCN1` (centres undefined) as the compound, how does the INHIBITION read?
**A.** Its INHIBITION is 72.9%.

**Q.** With `c1c[nH]c2nc(C3CCCNC3)nc-2c1` (centres undefined) as the compound, how does the INHIBITION read?
**A.** The INHIBITION was -172%.

**Q.** Which INHIBITION does the source give for `O=C(C1CCCCC1)N1C[C@@H]2CCNC[C@@H]21` here?
**A.** Its INHIBITION is 9.5%.

**Q.** Which INHIBITION does the source give for `CCS(=O)(=O)N1CCN(CCOC)c2ncccc2C1` here?
**A.** Its INHIBITION is -58.7%.

**Q.** `NC(=O)N1C[C@H]2CN(Cc3nccs3)C[C@H]2C1` was tested. Which INHIBITION did it give?
**A.** The INHIBITION was -12%.

**Q.** Which INHIBITION does the source give for `c1cc2c(cc1C1(CNC3=NCCN3)CCCC1)OCCO2` here?
**A.** Its INHIBITION is 81.1%.

**Q.** Which INHIBITION does the source give for `Fc1cccc(CN2C[C@@H]3CN(Cc4ccccn4)C[C@@H]3C2)c1` here?
**A.** The INHIBITION was 89.4%.

**Q.** How did the INHIBITION turn out when `O=S(=O)(NCC(c1ccsc1)N1CCCCCC1)c1cccs1` (centres undefined) was run?
**A.** The INHIBITION was 85.5%.

**Q.** For `Cc1ccc(N2CC[C@@H]3CN(Cc4c[nH]cn4)C[C@@H]3C2)nn1`, which INHIBITION is on record?
**A.** Its INHIBITION is -66.7%.

**Q.** `CC(C)Nc1cc(-c2c[nH]nc2C2CCN(C(=O)C3CCC3)C2)ccn1` (centres undefined) was tested. Which INHIBITION did it give?
**A.** The INHIBITION was 83.7%.

**Q.** With `OCCN1CCOC2(CCCN(c3ncc(F)cn3)C2)C1` (centres undefined) as the compound, how does the INHIBITION read?
**A.** Its INHIBITION is 11%.

**Q.** For `Cc1ccc(CC(=O)N2CCN(CC(C)O)CC2)cn1` (centres undefined), which INHIBITION is on record?
**A.** The INHIBITION was -89.8%.

**Q.** With `O=S1(=O)N(c2ccccc2)C[C@H](O)[C@]12CCNC2` as the compound, how does the INHIBITION read?
**A.** Its INHIBITION is -88.5%.

**Q.** With `CN(C[C@H]1CN2CC[C@H]1C[C@@H]2CNC(=O)c1ccco1)c1ccccc1` as the compound, how does the INHIBITION read?
**A.** Its INHIBITION is 71.2%.

**Q.** For `O=C(NC[C@H]1C[C@@H]2CCN1C[C@@H]2CN1CCCCC1)c1ccco1`, which INHIBITION is on record?
**A.** The INHIBITION was -92.2%.

**Q.** With `COCCN1CCCC2(CCC(=O)N2Cc2cccnc2)C1` (centres undefined) as the compound, how does the INHIBITION read?
**A.** The INHIBITION was -66.3%.

**Q.** Which INHIBITION does the source give for `COCCNc1nc2c(c(NCc3cnc(C)c(C)c3)n1)CCNCC2` here?
**A.** The INHIBITION was -67.4%.

**Q.** For `CN(C)CCN(C(=O)Cc1ccc2c(c1)OCCO2)C1CCN(C)CC1`, which INHIBITION is on record?
**A.** Its INHIBITION is -48.3%.

**Q.** Which INHIBITION does the source give for `CCN1CCC2(CC1)C(=O)Nc1ccc(C(=O)NC)cc12` here?
**A.** Its INHIBITION is -38.9%.

**Q.** How did the INHIBITION turn out when `CC(C)Nc1cc(-c2c[nH]nc2C2CCN(C(=O)C3CC3)C2)ccn1` (centres undefined) was run?
**A.** Its INHIBITION is 80.9%.

**Q.** With `CN(C(=O)Cc1ccn(C)c1)C1CCCN(C2Cc3ccccc3C2)C1` (centres undefined) as the compound, how does the INHIBITION read?
**A.** Its INHIBITION is -32.4%.

**Q.** `NC(=O)C1(Cc2ccc(-c3ccccc3)cc2)CCNC1` (centres undefined) was tested. Which INHIBITION did it give?
**A.** The INHIBITION was 92.7%.

**Q.** Which INHIBITION does the source give for `COc1ccccc1C1SCC(=O)Nc2c1c(=O)[nH]n2C1CCCCC1` (centres undefined) here?
**A.** Its INHIBITION is -98.6%.

**Q.** `CCN1CCN(CC(O)c2cc(Cl)ccc2Cl)CC1` (centres undefined) was tested. Which INHIBITION did it give?
**A.** The INHIBITION was 77%.

**Q.** For `c1ccc(OC[C@]23COC[C@H]2CN(Cc2ccoc2)C3)nc1`, which INHIBITION is on record?
**A.** The INHIBITION was 15.8%.

**Q.** For `O=C(c1cnccn1)N1CCN2C[C@H](Oc3cccnc3)C[C@H]2C1`, which INHIBITION is on record?
**A.** Its INHIBITION is -106%.

**Q.** Which INHIBITION does the source give for `Cc1cc(C)nc(N2CCCC2c2cccnc2)n1` (centres undefined) here?
**A.** The INHIBITION was 0.584%.

**Q.** How did the INHIBITION turn out when `O=S(=O)(C1CC1)N1CCC2(CCCN(Cc3ccccn3)C2)CC1` was run?
**A.** The INHIBITION was -22.4%.

**Q.** `O=C(NC1CC1)[C@H]1C[C@H]2OCC[C@H]2N(Cc2cccnc2)C1` was tested. Which INHIBITION did it give?
**A.** The INHIBITION was -76.1%.

**Q.** Which INHIBITION does the source give for `Fc1cccnc1N1CCC2(CNCCC2(F)F)C1` (centres undefined) here?
**A.** The INHIBITION was 47.8%.

**Q.** With `CC(=O)N1CCN(Cc2ccncc2)CC2(CC(=O)N(C)C2)C1` (centres undefined) as the compound, how does the INHIBITION read?
**A.** The INHIBITION was -18.8%.

**Q.** Which INHIBITION does the source give for `CCn1cc(CN2CCCC(COc3ccccc3F)C2)cn1` (centres undefined) here?
**A.** Its INHIBITION is 72.7%.

**Q.** With `Cc1occc1C(=O)N1CCN2C[C@H](Oc3cccnc3)C[C@H]2C1` as the compound, how does the INHIBITION read?
**A.** The INHIBITION was -23.4%.

**Q.** `COCCN1CCOCC12CCN(C(=O)c1cccnc1)CC2` was tested. Which INHIBITION did it give?
**A.** Its INHIBITION is -95.8%.

**Q.** How did the INHIBITION turn out when `Cc1ncc(CN(C)C2CCCN(CCc3ccccc3)C2)n1C` (centres undefined) was run?
**A.** The INHIBITION was 90%.

**Q.** How did the INHIBITION turn out when `N#Cc1ccc(N2CCC(OC3CCOCC3)CC2)cc1Cl` was run?
**A.** Its INHIBITION is -184%.

**Q.** For `CCn1cc(CN2CCCN(C(=O)Cc3ccc(C)nc3)CC2)cn1`, which INHIBITION is on record?
**A.** The INHIBITION was -14.8%.

**Q.** With `CSc1ccc(CNC2CCN(CCc3ccncc3)CC2)cc1` as the compound, how does the INHIBITION read?
**A.** Its INHIBITION is 93%.

**Q.** With `CO[C@H]1CN(CC2CCOCC2)[C@@H]2CCCO[C@H]12` as the compound, how does the INHIBITION read?
**A.** Its INHIBITION is -48.2%.

**Q.** `O=C1CO[C@H]2CN(C3CCOCC3)C[C@H]2N1Cc1ccccn1` was tested. Which INHIBITION did it give?
**A.** Its INHIBITION is -104%.

**Q.** With `Cc1nc(CN2CCCCC2Cn2cccn2)nc2ccccc12` (centres undefined) as the compound, how does the INHIBITION read?
**A.** Its INHIBITION is 70.4%.

**Q.** With `CC(C)c1nccc([C@@H]2C[C@@H]3CCN(Cc4ccco4)C[C@H]3O2)n1` as the compound, how does the INHIBITION read?
**A.** The INHIBITION was -12.5%.

**Q.** With `CCCN(CCN(C)C)C(=O)Cc1cn2ccsc2n1` as the compound, how does the INHIBITION read?
**A.** The INHIBITION was -76.3%.

**Q.** For `Cc1ccc(NC(=O)NC(C)c2nc[nH]n2)cc1Cl` (centres undefined), which INHIBITION is on record?
**A.** Its INHIBITION is -107%.

**Q.** For `CCS(=O)(=O)N1CCc2c(CN3CCOCC3)cncc2C1`, which INHIBITION is on record?
**A.** The INHIBITION was -10.2%.

**Q.** Which INHIBITION does the source give for `CN(C)c1ncc2c(n1)C1(CCN(CC3CC3)C1)COC2` (centres undefined) here?
**A.** Its INHIBITION is -2.79%.

**Q.** How did the INHIBITION turn out when `CNC(=O)[C@@H]1C[C@H]2CN(C(=O)c3ccccn3)C[C@H]2N1C(C)C` was run?
**A.** The INHIBITION was -23%.

**Q.** `Cc1cccc(CO[C@@H]2CC[C@H]3[C@H]2OCCN3Cc2ccsc2)n1` was tested. Which INHIBITION did it give?
**A.** Its INHIBITION is -46.8%.

**Q.** Which INHIBITION does the source give for `CCCc1nc(C(=O)N[C@H]2COC[C@@H]2N2CCN(C)CC2)cs1` here?
**A.** Its INHIBITION is -49.3%.

**Q.** `Cn1cnc(S(=O)(=O)N2C[C@H]3CN(Cc4ccccn4)C[C@H]3C2)c1` was tested. Which INHIBITION did it give?
**A.** The INHIBITION was -85.5%.

**Q.** Which INHIBITION does the source give for `O=C(c1ncccn1)N1C[C@@H]2CN(CC3CC3)CCO[C@@H]2C1` here?
**A.** Its INHIBITION is -14.4%.

**Q.** How did the INHIBITION turn out when `Cc1nccc([C@@H]2C[C@@H]3CCN(Cc4cccs4)C[C@H]3O2)n1` was run?
**A.** Its INHIBITION is -92.1%.

**Q.** Which INHIBITION does the source give for `CC1=N[C@@]2(CC[C@@H]3CN(Cc4ccccc4C)C[C@@H]32)C(=O)N1CC1CC1` here?
**A.** Its INHIBITION is 85.1%.

**Q.** For `CSC(C)CCN1CCC(n2cc(C3CCCCC3)nn2)CC1` (centres undefined), which INHIBITION is on record?
**A.** The INHIBITION was 78.4%.

**Q.** For `Cc1ccccc1CC(=O)N1CCN(C2CCOC2=O)CC1` (centres undefined), which INHIBITION is on record?
**A.** Its INHIBITION is -126%.

**Q.** How did the INHIBITION turn out when `O=C(Cc1ccccn1)N1CCN2C[C@H](Oc3cncnc3)C[C@H]2C1` was run?
**A.** Its INHIBITION is -1.9%.

**Q.** Which INHIBITION does the source give for `CC(C)N1CC[C@@H]2OC[C@H](C(=O)Nc3cccnc3)C[C@@H]2C1` here?
**A.** The INHIBITION was -33.5%.

**Q.** For `CC(C)CNC(=O)C1(Cc2ccccc2-c2cccs2)CCNC1` (centres undefined), which INHIBITION is on record?
**A.** The INHIBITION was 71.7%.
